This is a sample that favours compounds with a hit; in the whole collection about 2.4% have one here.
L929 necroptosis – blocks zVAD induced death of L929 cells; L929 zVAD necroptosis rescue, ATP luminescence, 24 h; with zVAD 60 µM; viability rescue, % at 10 µM; 220,000 tested, 0.38% active;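 active = activation, scaled between plate controls, above about 75%, limit read from the data; inactive = activation under that limit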;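 also: 0% = zVAD with DMSO and 100% = DMSO alone without zVAD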
Mcl-1 Bim block – disrupts Bim peptide binding to human Mcl-1. inhibition, % at 10 µM. Q07820. 190,000 tested, 0.1% active. Bead-based flow cytometry, Bim peptide-Mcl-1 binding; in the data active = inhibition above about 40%;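 also: 0% = no compound tracer wells and 100% = peptide blocker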
Target sequence (Q07820 whole entry, looked up): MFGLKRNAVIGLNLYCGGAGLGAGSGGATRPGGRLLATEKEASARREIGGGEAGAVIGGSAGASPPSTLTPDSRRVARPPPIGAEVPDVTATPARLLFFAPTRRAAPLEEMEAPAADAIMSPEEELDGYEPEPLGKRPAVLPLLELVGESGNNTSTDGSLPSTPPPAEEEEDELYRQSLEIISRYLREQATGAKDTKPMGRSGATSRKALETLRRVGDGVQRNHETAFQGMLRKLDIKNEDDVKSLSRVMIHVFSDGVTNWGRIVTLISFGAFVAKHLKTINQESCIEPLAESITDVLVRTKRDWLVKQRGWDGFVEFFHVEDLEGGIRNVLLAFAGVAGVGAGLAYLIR
MCL1 BIM primary – inhibitors of human MCL1 binding to BIM-BH3 peptide. 320,000 tested, 0.68% active. inhibition, % at 10.9 µM. AID 2057. Q07820. GST-MCL1 / FITC-Bim-BH3 fluorescence polarization;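 active = inhibition above the mean inhibition of all tested compounds plus 3 SD, set per campaign, cut at about 40% in these data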;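 also: 0% = DMSO wells and 100% = unlabeled Bim-BH3 peptide control; higher means more loss of mP so more displacement of Bim peptide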
Mcl1 Bid PPI – Mcl-1/Bid interaction inhibition; 220,000 tested, 0.97% active; TR-FRET Mcl-1/Bid-Dy647 peptide binding, 1536-well; AID 1021; inhibition, % at 21.7 µM;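 active = compounds that cut the binding signal by more than half at the single screening dose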;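 also: His-tagged Mcl-1 with europium anti-His antibody binding Bid BH3 peptide; 0% = Mcl-1 plus peptide wells and 100% = peptide-only wells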
Mcl1 Noxa PPI – disrupts binding of human Mcl-1 to Noxa peptide. 220,000 tested, 1.5% active. Q07820. TR-FRET Mcl-1/Noxa peptide binding, 2 h. inhibition, % at 21.7 µM. AID 1022;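 active = compounds that cut the protein-peptide binding signal by more than 50% relative to plate controls in a single-dose test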;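 also: His-tagged Mcl-1 with rhodamine Noxa BH3 peptide and terbium anti-His antibody; 0% = Mcl-1 plus Noxa peptide wells and 100% = peptide-only wells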
TNF necrop inh – inhibitors of TNF-alpha induced necroptosis in Jurkat FADD-/- cells. Jurkat FADD-/- TNF necroptosis rescue, ATP luminescence, 24 h; 0 = TNF only, 100 = no-TNF cells. activation (protection from cell death), % at 10 µM. 220,000 tested, 0.068% active;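 active = activation, meaning protection from cell death, of at least 50% relative to plate controls; inactive = activation below 50%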;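 also: necroptosis triggered by 40 ng/mL TNF-alpha added together with compound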
The depositor's hits bear a star; nt = not tested or not shown.

SMILES | L929 necroptosis | Mcl-1 Bim block | MCL1 BIM primary | Mcl1 Bid PPI | Mcl1 Noxa PPI | TNF necrop inh
O=C(Nc1ccc(N2CCN(C(=O)c3ccco3)CC2)cc1)c1ccco1 | 2 | 0 | -1 | -53 | -2 | 3
CC(=O)c1c(C)[nH]c(C(=O)N(C)CC(=O)Nc2ccc(Cl)c(C(F)(F)F)c2)c1C | nt | nt | 0 | nt | nt | nt
Fc1cccc(F)c1/C=N/NC(=S)Nc1cccnc1 | 0 | 1 | 7 | -11 | 18 | 1
CCOc1ccc(N2C(=O)C3ON(C)C(c4ccc([N+](=O)[O-])cc4)C3C2=O)cc1 (stereo not drawn) | 0 | nt | 3 | -63 | -4 | 5
Cc1cccn2c(=O)c3cc(C(=O)NCc4ccco4)c(=N)n(CCc4ccccc4)c3nc12 | -1 | nt | 37 | 1 | 80* | -8
O=C1OC2(c3ccccc31)c1cc(I)c(O)c(I)c1Oc1c2cc(I)c(O)c1I | nt | nt | 87* | nt | nt | nt
CC(=O)c1ccc(-n2c(CCC(=O)O)ccc2-c2cccs2)cc1 | 0 | -4 | 5 | -28 | 69* | -1
COCCCNC(=O)c1cc(S(=O)(=O)N2CCOCC2)ccc1SCc1cccc(OC)c1OC | 0 | -2 | -4 | -11 | 4 | 1
Cc1cc(O)ccc1C1(c2ccc(O)cc2C)OC(=O)c2ccccc21 | 0 | -3 | 7 | -14 | 15 | 0
N#Cc1c(N2CCN(c3ccc(F)cc3)CC2)nc(N)c2c(N)nc3c(c12)CC(=O)N3C1CC1 | 1 | 4 | nt | -6 | 55* | 1
COC(=O)c1cc(NC(=O)Cn2c(=O)cnc3ccccc32)cc(C(=O)OC)c1 | 1 | 1 | 1 | 62* | 27 | 1
O=C(O)c1cccc(-c2ccc(/C=c3/sc4nc5ccccc5n4c3=O)o2)c1 | 0 | nt | 22 | 33 | 89* | -4
CCN1C(=O)N(C(C)=O)C2C1N(C(C)=O)C(=O)N2C(C)=O (stereo not drawn) | 0 | -1 | -1 | 53* | -1 | 0
CCCn1c(Cc2ccccc2)nnc1SC(C)C(=O)NC1CC1 (stereo not drawn) | nt | nt | 0 | nt | nt | nt
CN(C)c1ccc(NC(=O)C2CCCN(S(=O)(=O)c3ccccc3)C2)cc1 (stereo not drawn) | 5 | -1 | 19 | -20 | 69* | 1
CCC1CSC(Nc2ccc(C(=O)/C=C/c3ccc(OC)c(OC)c3)cc2)=N1 (stereo not drawn) | -1 | 0 | -2 | -28 | 68* | -2
COc1ccc(NC(=O)c2c(F)cccc2F)cc1S(=O)(=O)Nc1ccc(Br)cc1 | 1 | 42* | -6 | -13 | 6 | 0
COc1ccc(CC(=O)Nc2c(C(=O)N3CCN(c4ccccc4)CC3)oc3ccccc23)cc1OC | nt | nt | 3 | nt | nt | nt
NC(=O)Cn1c(O)c(N=NC(=O)CNC(=O)/C=C/c2ccccc2)c2ccccc21 | nt | nt | 6 | nt | nt | nt
COC(=O)c1cc2ccccn2c2c(C(=O)OC)c(C(=O)OC)cc1-2 | 0 | 5 | 21 | -73 | 22 | -11
Cc1cccc(NC(=O)c2cccc(S(=O)(=O)N3CCc4ccccc4C3)c2)n1 | nt | nt | 5 | nt | nt | nt
CCN1CCN(c2ccc(S(=O)(=O)N3CCOCC3)cc2NC(=O)CCC(C)C)CC1 | nt | nt | -10 | nt | nt | nt
COc1ccc(NS(=O)(=O)c2cn(C)cn2)c(OC)c1 | nt | nt | -2 | nt | nt | nt
Cn1c(N)c(C(=O)Nc2ccc3ccccc3c2)sc1=S | 0 | -9 | -12 | 44 | 66* | -5
C/C(=N\NC(=O)c1cccc(O)c1)c1cccc(NC(=O)c2ccc(F)cc2)c1 | nt | nt | 4 | nt | nt | nt
SMILES | L929 necroptosis | Mcl-1 Bim block | MCL1 BIM primary | Mcl1 Bid PPI | Mcl1 Noxa PPI | TNF necrop inh
CCCCC1=CC2=CC(=O)C(C)(OC(=O)CC)C(=O)C2=CN1CC(C)C (stereo not drawn) | 0 | nt | 41* | -73 | -5 | -2
NNC(=O)c1oc2nc(-c3ccco3)cc(-c3ccco3)c2c1N | 2 | nt | -44 | -105 | 62* | -14
Cn1cc(Cl)c(C(=O)Nc2nc3ccc([N+](=O)[O-])cc3s2)n1 | -2 | -1 | 7 | 52* | 62* | -1
CC(C)c1ccc(O)c(NC(=O)c2cncc(Br)c2)c1 | 0 | 0 | 12 | -50 | 10 | 67*
NCC1CC2c3ccccc3C1c1ccccc12 (stereo not drawn) | nt | nt | -2 | nt | nt | nt
Cc1ncsc1CCOC(=O)c1cccnc1 | 2 | 0 | -2 | 54* | 24 | 0
O=C(CCC1CCCN(C(=O)CCC(F)(F)F)C1)NCc1ccc(F)c(F)c1 (stereo not drawn) | -1 | -1 | -1 | 12 | 53* | 1
Cc1ccc(NS(=O)(=O)c2c(C)[nH]c(C)c2C(=O)N2CCCCC2)cc1Cl | nt | nt | 5 | nt | nt | nt
CC(C)(C)OC(=O)N[C@H](C(=O)OC(C)(C)C)c1ccc2c(c1)OCO2 | nt | nt | -11 | nt | nt | nt
CCOC(=O)C1=C(CSc2nc3c(cc2C#N)CN(C)CC3)OC(N)=C(C#N)C1c1ccc(F)cc1 (stereo not drawn) | 1 | 0 | 43* | -62 | 14 | -2
COC(=O)c1ccc(-c2ccc(C(c3c(C)[nH][nH]c3=O)c3c(C)[nH][nH]c3=O)o2)cc1 | -1 | 6 | 4 | -74 | 68* | -2
O=C(c1cc(=O)c2ccccc2o1)N1CCN(c2ccccc2F)CC1 | 1 | 41* | -4 | -12 | 10 | 2
COc1ccc2[nH]c(=O)c(CN(C3CCCCC3)C(c3nnnn3Cc3ccco3)C(C)C)cc2c1 (stereo not drawn) | 0 | -10 | -34 | -17 | 57* | -5
COc1ccc(N(C)C(=O)Nc2ccc3nsnc3c2)cc1 | 55 | -1 | nt | -24 | 13 | 1
COc1ccc(NC(=O)Cc2ccccc2)cn1 | 3 | 1 | 40* | -33 | 11 | 4
O=[N+]([O-])c1ccc2nc(SCc3cn4ccccc4n3)[nH]c2c1 | 1 | -5 | -6 | -55 | -4 | 2
Cc1nn(-c2ccccc2C(=O)O)c(=O)c2ccccc12 | 0 | -4 | 10 | 88* | nt | -1
O=C(NCCc1csc(-c2cccnc2)n1)c1cccs1 | 1 | -2 | 5 | 86* | 15 | 2
Cc1c(C(=O)c2ccc(Cl)cc2[N+](=O)[O-])c2ccccn2c1CCC#N | 0 | -4 | 5 | -13 | 4 | 2
C=CCn1c(SCC(=O)Nc2sc3c(c2C#N)CCC3)nnc1C1COc2ccccc2O1 (stereo not drawn) | 0 | 0 | -4 | 55* | 30 | 1
CN1CCN(c2cc(N3CCN(C(=O)c4ccco4)CC3)c3c4c(onc24)-c2ccccc2C3=O)CC1 | nt | nt | 43* | nt | nt | nt
COc1ccccc1NS(=O)(=O)c1ccc(C(=O)Nc2ncccc2O)cc1 | nt | nt | 15 | nt | nt | nt
Nc1ccc(C(=O)O)c(O)c1 | 0 | 1 | 32 | -16 | 14 | 1
Cc1nc2sccn2c(=O)c1S(=O)(=O)N1CCN(c2cccc(Cl)c2)CC1 | nt | nt | 2 | nt | nt | nt
COc1ccc(C2=CC3=C(Br)C(=O)C(C)(OC(=O)c4ccc(Cl)nc4)C(=O)C3=CO2)cc1 (stereo not drawn) | 0 | nt | 26 | -10 | 53* | 0
COc1ccc(/C=N/Nc2nn3cnnc3c3ccccc23)cc1 | 11 | nt | 6 | 9 | 57* | -5
